The results in this text go back to paper PMC5700166.

Experiment [1] deals with T1, GST-Nv-NF-kB (Ser allele) (Nematostella vectensis, UniProt A7UNT2 2-411).
T1 sequence: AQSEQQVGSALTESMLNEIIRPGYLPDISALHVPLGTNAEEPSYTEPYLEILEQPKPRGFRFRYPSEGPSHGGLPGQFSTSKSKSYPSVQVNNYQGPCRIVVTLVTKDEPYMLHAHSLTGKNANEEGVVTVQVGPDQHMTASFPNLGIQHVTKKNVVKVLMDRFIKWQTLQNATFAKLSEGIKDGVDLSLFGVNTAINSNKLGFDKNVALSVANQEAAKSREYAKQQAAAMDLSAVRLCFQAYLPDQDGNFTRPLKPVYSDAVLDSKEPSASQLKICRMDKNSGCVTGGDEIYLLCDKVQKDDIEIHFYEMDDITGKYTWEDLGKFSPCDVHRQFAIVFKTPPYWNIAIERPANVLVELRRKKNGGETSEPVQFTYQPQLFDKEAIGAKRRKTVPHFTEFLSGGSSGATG
The experiment is described as follows: protein-binding microarray (PBM); PBM: ~300 nM protein, 6 mM HEPES pH 7.8, 80 mM KCl, 0.5 mM EDTA, 0.5 mM EGTA, 6% glycerol, 35 ng/ul poly-dIdC, 1% milk, 1 h, room temperature; Ap Aiptasia and Nv Nematostella (sea anemones) / Co Capsaspora / Aq Amphimedon (sponge) / Dm Drosophila / Hu human; RHD is the Rel homology domain; high values mean tight binding. The following applies: dsDNA, one strand shown.

Experiment [2] concerns the target GST-Hu-p50 (Homo sapiens, UniProt P19838 7-356). Described as above. The following applies: dsDNA, one strand shown.

Chain of GST-Hu-p50 (P19838 7-356): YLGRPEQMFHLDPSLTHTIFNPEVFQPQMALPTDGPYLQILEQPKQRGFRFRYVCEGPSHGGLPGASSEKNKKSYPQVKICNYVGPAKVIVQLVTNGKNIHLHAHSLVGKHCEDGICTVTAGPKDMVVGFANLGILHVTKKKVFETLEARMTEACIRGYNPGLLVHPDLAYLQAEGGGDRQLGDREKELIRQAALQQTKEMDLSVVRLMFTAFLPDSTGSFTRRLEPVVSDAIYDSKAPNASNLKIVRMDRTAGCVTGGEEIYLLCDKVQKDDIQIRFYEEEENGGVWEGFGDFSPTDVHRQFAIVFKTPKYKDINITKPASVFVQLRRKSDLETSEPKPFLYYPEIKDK

For the sequence “CCGATTAACATCAAAGAAGCCCCTGATGTTAATCGGGTCTTGATTCGCTTGACGCTGCTG”, the binding signal came out at 4.95 z-score in experiment [1] and 5.02 z-score in experiment [2].

Turning to “CCGATTAACATCAGGGGAGCACCTGATGTTAATCGGGTCTTGATTCGCTTGACGCTGCTG”, the results for the binding signal in experiment [1] and in experiment [2] were 3.94 z-score and 4.33 z-score, respectively.

For the sequence “CCGATTAACATCAGGGGAGTACATGATGTTAATCGGGTCTTGATTCGCTTGACGCTGCTG”, the binding signal came to 3.51 z-score in experiment [1] and 2.47 z-score in experiment [2].

Consider “CCGATTAACATCAAATTGGGAAATGATGTTAATCGGGTCTTGATTCGCTTGACGCTGCTG”, for which the binding signal in experiment [1] turned out to be 2.19 z-score.

For the sequence “CCGATTAACATCAGGGGCGGGAATGATGTTAATCGGGTCTTGATTCGCTTGACGCTGCTG”, the results for the binding signal in experiment [1] and in experiment [2] were 3.18 z-score and 2.9 z-score, respectively.

For “CCGATTAACATCAGACAACCCCCTGATGTTAATCGGGTCTTGATTCGCTTGACGCTGCTG”, the binding signal in experiment [1] was found to be 4.56 z-score.

As for “CCGATTAACATCAGGGAAAGGGATGATGTTAATCGGGTCTTGATTCGCTTGACGCTGCTG”, the binding signal in experiment [1] was found to be 3.11 z-score.

With “CCGATTAACATCACACACCCCCCTGATGTTAATCGGGTCTTGATTCGCTTGACGCTGCTG”, the binding signal in experiment [1] was found to be 3.65 z-score; in experiment [2], 3.63 z-score.

With “CCGATTAACATCAAAGGTCCCCCTGATGTTAATCGGGTCTTGATTCGCTTGACGCTGCTG”, the binding signal stood at 4.32 z-score in experiment [1] and 3.35 z-score in experiment [2].

“CCGATTAACATCAGGGAATTAAATGATGTTAATCGGGTCTTGATTCGCTTGACGCTGCTG”: the results for the binding signal in experiment [1] and in experiment [2] were 3.98 z-score and 2.43 z-score, respectively.

For “CCGATTAACATCAAACTCCCCCGTGATGTTAATCGGGTCTTGATTCGCTTGACGCTGCTG”, the binding signal in experiment [1] was 6.52 z-score.

In the case of “CCGATTAACATCACGGTACTTCCTGATGTTAATCGGGTCTTGATTCGCTTGACGCTGCTG”, the binding signal in experiment [1] is 4.94 z-score; in experiment [2] it was 2.86 z-score.

Regarding “CCGATTAACATCAGGGGAGTATATGATGTTAATCGGGTCTTGATTCGCTTGACGCTGCTG”, the binding signal in experiment [1] worked out at 4.21 z-score; in experiment [2], 3.33 z-score.

For the sequence “CCGATTAACATCAGGAGATACCCTGATGTTAATCGGGTCTTGATTCGCTTGACGCTGCTG”, the binding signal came out at 1.65 z-score in experiment [1] and 2.58 z-score in experiment [2].

In the case of “CCGATTAACATCATAAGCGGGGATGATGTTAATCGGGTCTTGATTCGCTTGACGCTGCTG”, the results for the binding signal in experiment [1] and in experiment [2] were 3.83 z-score and 3.66 z-score, respectively.

With “CCGATTAACATCAGGGGTTTACCTGATGTTAATCGGGTCTTGATTCGCTTGACGCTGCTG”, the binding signal in experiment [1] turned out to be 4.43 z-score; in experiment [2] it was 4.94 z-score.

Regarding “CCGATTAACATCAGGGAAAGAAATGATGTTAATCGGGTCTTGATTCGCTTGACGCTGCTG”, the binding signal in experiment [1] was 3.86 z-score; in experiment [2], 2.62 z-score.

For “CCGATTAACATCAGGGACGGAAATGATGTTAATCGGGTCTTGATTCGCTTGACGCTGCTG”, the results for the binding signal in experiment [1] and in experiment [2] were 2.34 z-score and 2.19 z-score, respectively.

For the sequence “CCGATTAACATCATGGGGACGACTGATGTTAATCGGGTCTTGATTCGCTTGACGCTGCTG”, the figures for the binding signal in experiment [1] and in experiment [2] were 2.44 z-score and 2.41 z-score, respectively.

Take “CCGATTAACATCAGGGGGTACACTGATGTTAATCGGGTCTTGATTCGCTTGACGCTGCTG”: the binding signal in experiment [1] was determined as 3.94 z-score; in experiment [2], 3.13 z-score.

Take “CCGATTAACATCAGGAAATGCCCTGATGTTAATCGGGTCTTGATTCGCTTGACGCTGCTG”: the binding signal in experiment [1] turned out to be 1.15 z-score; in experiment [2], 2.89 z-score.

In the case of “CCGATTAACATCAGGTTTTCCCATGATGTTAATCGGGTCTTGATTCGCTTGACGCTGCTG”, the binding signal in experiment [1] worked out at 5.41 z-score; in experiment [2], 3.27 z-score.

With “CCGATTAACATCACCTCCGTATCTGATGTTAATCGGGTCTTGATTCGCTTGACGCTGCTG”, the binding signal in experiment [1] is 1.11 z-score; in experiment [2], 1.28 z-score.

Turning to “CCGATTAACATCAAACAATTCCCTGATGTTAATCGGGTCTTGATTCGCTTGACGCTGCTG”, the binding signal in experiment [1] turned out to be 5.01 z-score; in experiment [2], 3.72 z-score.

As for “CCGATTAACATCAGGCAATTCCCTGATGTTAATCGGGTCTTGATTCGCTTGACGCTGCTG”, the binding signal was determined as 3.97 z-score in experiment [1] and 3.86 z-score in experiment [2].

With “CCGATTAACATCATTCGGGAAAATGATGTTAATCGGGTCTTGATTCGCTTGACGCTGCTG”, the binding signal was found to be 4.94 z-score in experiment [1] and 3.03 z-score in experiment [2].

For “CCGATTAACATCAAAATTCCACCTGATGTTAATCGGGTCTTGATTCGCTTGACGCTGCTG”, the binding signal worked out at 3.38 z-score in experiment [1] and 3.61 z-score in experiment [2].

“CCGATTAACATCAAATAAGCCCCTGATGTTAATCGGGTCTTGATTCGCTTGACGCTGCTG” returned a binding signal in experiment [1] of 4 z-score.

For “CCGATTAACATCACATACCTACCTGATGTTAATCGGGTCTTGATTCGCTTGACGCTGCTG”, the binding signal in experiment [1] is 1.21 z-score.

As to “CCGATTAACATCAGGGAACAACCTGATGTTAATCGGGTCTTGATTCGCTTGACGCTGCTG”, the binding signal in experiment [1] came to 1.65 z-score; in experiment [2], 2.25 z-score.

In the case of “CCGATTAACATCAAGGGACTTCCTGATGTTAATCGGGTCTTGATTCGCTTGACGCTGCTG”, the binding signal in experiment [1] came to 5.97 z-score.

With “CCGATTAACATCACCCGTTTCCCTGATGTTAATCGGGTCTTGATTCGCTTGACGCTGCTG”, the binding signal came to 4.29 z-score in experiment [1] and 2.75 z-score in experiment [2].

As for “CCGATTAACATCAGGGGATCTACTGATGTTAATCGGGTCTTGATTCGCTTGACGCTGCTG”, the figures for the binding signal in experiment [1] and in experiment [2] were 5.35 z-score and 4.5 z-score, respectively.

Consider “CCGATTAACATCAGGAAATTTCCTGATGTTAATCGGGTCTTGATTCGCTTGACGCTGCTG”, for which the binding signal in experiment [1] was found to be 2.16 z-score; in experiment [2] it was 2.5 z-score.
